Data taken from the supplement of paper PMC11732987, “Enantioselective OTUD7B fragment discovery through chemoproteomics screening and high-throughput optimisation” (Communications Chemistry, 2025).
Values without a mark were called inactive.

Assays:
Experiment in all cases: log2 ratio of Biotin-Ahx-Ub-VS probe labelling (fragment/DMSO); higher = less target engagement (more negative = stronger competition), active = hit call of the paper (q ≤ 0.05, log2 ratio ≤ -1)
Settings in all cases: compound concentration: 200 uM; treatment time: 3 h
UniProt O00507 = molecular target: UniProt O00507
Sequence of UniProt O00507 (O00507 whole entry, the tested form may be a part): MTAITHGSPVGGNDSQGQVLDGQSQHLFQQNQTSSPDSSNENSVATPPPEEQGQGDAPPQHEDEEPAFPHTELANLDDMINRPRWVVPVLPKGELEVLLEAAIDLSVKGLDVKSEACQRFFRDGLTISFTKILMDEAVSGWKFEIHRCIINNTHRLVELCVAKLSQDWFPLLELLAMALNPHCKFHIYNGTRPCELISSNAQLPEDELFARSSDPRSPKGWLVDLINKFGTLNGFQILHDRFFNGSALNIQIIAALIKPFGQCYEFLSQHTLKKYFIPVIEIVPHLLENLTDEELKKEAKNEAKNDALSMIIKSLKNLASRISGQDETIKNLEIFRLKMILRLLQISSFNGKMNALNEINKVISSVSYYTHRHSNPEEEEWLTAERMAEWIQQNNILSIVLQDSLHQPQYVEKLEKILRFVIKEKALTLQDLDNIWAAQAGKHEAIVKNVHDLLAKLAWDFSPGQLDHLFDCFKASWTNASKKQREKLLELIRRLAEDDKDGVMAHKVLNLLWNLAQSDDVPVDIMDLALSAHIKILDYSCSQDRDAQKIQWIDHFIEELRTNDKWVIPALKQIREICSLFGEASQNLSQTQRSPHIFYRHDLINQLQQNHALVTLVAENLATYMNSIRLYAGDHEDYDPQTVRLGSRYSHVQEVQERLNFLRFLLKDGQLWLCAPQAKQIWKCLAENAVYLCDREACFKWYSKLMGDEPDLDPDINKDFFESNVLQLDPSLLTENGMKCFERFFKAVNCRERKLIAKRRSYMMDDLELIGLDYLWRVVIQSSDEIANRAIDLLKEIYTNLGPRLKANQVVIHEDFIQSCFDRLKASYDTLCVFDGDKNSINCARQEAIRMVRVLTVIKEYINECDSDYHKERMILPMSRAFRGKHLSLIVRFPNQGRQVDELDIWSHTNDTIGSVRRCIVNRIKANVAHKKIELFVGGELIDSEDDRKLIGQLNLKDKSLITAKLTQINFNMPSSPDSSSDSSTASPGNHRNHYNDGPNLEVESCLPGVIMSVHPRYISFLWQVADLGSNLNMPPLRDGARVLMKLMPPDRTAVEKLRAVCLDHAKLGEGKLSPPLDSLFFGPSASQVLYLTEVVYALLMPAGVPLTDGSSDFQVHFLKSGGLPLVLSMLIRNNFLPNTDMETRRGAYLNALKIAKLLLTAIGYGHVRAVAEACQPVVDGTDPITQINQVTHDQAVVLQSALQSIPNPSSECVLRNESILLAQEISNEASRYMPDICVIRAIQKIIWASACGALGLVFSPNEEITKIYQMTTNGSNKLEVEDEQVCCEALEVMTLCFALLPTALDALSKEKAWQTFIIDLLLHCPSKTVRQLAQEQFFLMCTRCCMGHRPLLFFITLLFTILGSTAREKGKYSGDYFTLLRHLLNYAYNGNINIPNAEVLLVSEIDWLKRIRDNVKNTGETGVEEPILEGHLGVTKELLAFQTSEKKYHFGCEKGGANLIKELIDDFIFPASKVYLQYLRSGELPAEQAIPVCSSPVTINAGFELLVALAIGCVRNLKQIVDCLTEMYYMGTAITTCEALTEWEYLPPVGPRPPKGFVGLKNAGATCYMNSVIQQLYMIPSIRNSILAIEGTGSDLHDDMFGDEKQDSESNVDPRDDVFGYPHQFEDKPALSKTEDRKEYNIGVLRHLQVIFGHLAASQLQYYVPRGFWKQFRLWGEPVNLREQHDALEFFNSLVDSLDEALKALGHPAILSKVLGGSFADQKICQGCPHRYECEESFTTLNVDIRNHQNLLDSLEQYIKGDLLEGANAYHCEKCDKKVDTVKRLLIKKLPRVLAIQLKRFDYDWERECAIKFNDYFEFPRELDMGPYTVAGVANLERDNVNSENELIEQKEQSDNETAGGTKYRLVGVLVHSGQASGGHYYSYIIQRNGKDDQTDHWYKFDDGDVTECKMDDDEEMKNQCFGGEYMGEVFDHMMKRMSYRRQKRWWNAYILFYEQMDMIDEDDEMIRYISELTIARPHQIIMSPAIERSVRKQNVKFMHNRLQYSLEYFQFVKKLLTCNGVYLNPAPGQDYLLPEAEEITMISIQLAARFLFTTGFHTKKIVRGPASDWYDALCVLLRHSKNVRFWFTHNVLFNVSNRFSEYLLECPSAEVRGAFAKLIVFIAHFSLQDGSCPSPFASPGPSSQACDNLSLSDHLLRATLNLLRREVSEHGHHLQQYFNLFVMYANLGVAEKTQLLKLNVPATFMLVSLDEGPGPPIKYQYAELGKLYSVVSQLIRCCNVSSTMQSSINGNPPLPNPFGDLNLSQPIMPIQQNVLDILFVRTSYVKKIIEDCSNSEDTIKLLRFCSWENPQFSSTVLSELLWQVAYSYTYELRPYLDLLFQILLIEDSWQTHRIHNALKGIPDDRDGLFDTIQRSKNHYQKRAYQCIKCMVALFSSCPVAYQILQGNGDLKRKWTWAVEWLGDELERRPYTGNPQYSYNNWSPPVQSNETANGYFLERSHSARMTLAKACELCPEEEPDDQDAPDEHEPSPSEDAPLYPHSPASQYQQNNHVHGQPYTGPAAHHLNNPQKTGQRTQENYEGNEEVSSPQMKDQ
In short: (§1)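 Each value is an average log2 ratio of fragment to vehicle, tested by unpaired t-test. The underlying Spectronaut label-free quantities were global-median-normalised, and only proteins with ≥2 unique peptides were included. Triplicate HEK293T lysate samples (495 µg) were exposed to fragment at 200 µM or vehicle for 3 h, then to Biotin-Ahx-Ub-VS at 0.5 µM final for 1 h, before NeutrAvidin enrichment of labelled DUBs, LysC and trypsin digestion, and diaPASEF LC-MS/MS.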

UniProt P51784 = molecular target: UniProt P51784
Sequence of UniProt P51784 (P51784 whole entry): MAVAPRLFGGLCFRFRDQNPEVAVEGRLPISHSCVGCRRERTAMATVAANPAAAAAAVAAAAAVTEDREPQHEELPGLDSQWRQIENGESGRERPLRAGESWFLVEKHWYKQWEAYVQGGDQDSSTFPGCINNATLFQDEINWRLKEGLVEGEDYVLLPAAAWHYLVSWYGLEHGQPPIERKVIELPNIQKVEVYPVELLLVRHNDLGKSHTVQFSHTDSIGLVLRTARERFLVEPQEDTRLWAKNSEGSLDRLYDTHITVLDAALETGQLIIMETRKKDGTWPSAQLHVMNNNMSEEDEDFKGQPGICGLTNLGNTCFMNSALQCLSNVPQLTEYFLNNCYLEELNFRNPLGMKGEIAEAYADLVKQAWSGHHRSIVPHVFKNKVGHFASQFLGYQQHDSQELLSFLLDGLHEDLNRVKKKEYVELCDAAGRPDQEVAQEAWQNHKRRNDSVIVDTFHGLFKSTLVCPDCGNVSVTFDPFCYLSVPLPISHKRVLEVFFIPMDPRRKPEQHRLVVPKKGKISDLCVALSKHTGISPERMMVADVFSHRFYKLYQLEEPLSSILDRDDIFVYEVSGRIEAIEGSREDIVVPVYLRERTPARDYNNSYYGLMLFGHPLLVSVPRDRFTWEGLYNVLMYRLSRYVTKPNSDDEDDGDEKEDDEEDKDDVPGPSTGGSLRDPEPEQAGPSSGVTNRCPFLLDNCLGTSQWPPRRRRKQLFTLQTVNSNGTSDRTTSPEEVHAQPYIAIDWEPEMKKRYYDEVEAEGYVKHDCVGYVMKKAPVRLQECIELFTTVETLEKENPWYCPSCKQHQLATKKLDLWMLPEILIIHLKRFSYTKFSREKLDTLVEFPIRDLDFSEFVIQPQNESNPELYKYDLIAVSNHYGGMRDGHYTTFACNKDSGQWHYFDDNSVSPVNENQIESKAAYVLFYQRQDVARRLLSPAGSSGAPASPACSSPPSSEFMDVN
In short: as §1

UniProt Q5T2D3 = molecular target: T1, UniProt Q5T2D3
T1 sequence (whole entry): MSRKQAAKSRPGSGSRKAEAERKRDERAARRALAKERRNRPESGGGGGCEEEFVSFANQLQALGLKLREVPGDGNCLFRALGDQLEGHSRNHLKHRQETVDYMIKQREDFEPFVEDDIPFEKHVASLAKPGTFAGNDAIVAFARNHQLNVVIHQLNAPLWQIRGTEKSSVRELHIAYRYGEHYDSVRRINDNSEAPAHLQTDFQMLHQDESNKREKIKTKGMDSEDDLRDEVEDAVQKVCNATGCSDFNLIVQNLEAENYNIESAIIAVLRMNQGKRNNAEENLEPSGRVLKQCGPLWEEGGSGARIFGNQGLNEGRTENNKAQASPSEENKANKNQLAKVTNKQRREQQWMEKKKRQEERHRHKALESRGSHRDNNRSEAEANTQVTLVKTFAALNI
In short: as §1

UniProt Q8TE49 = molecular target: T2, UniProt Q8TE49
T2 sequence (whole entry): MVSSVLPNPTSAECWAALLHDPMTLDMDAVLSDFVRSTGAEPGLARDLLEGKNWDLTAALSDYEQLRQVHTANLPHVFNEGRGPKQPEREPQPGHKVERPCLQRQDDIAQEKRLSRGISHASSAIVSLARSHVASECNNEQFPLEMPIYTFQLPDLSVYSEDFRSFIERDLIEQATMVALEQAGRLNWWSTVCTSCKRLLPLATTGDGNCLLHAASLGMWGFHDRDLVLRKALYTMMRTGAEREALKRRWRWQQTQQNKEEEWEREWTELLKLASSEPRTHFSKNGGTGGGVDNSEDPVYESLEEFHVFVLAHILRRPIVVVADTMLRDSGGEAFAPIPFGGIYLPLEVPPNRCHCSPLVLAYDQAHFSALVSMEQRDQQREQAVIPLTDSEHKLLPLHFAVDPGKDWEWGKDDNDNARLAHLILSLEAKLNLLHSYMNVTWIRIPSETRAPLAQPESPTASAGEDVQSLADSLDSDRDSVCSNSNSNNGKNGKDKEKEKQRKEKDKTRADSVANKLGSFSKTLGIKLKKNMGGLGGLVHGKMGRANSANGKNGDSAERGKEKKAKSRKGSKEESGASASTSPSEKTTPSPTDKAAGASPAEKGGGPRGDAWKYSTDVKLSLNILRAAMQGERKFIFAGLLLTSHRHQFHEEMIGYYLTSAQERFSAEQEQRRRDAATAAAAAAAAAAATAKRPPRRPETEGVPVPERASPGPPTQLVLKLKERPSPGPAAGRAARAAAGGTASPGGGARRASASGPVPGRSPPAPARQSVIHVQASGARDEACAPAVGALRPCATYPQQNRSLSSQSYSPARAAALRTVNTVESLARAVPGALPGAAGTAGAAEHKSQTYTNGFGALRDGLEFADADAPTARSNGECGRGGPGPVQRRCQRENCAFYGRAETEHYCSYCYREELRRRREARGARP
In short: as §1

UniProt Q9P2H5 = molecular target: T3, UniProt Q9P2H5
T3 sequence (whole entry): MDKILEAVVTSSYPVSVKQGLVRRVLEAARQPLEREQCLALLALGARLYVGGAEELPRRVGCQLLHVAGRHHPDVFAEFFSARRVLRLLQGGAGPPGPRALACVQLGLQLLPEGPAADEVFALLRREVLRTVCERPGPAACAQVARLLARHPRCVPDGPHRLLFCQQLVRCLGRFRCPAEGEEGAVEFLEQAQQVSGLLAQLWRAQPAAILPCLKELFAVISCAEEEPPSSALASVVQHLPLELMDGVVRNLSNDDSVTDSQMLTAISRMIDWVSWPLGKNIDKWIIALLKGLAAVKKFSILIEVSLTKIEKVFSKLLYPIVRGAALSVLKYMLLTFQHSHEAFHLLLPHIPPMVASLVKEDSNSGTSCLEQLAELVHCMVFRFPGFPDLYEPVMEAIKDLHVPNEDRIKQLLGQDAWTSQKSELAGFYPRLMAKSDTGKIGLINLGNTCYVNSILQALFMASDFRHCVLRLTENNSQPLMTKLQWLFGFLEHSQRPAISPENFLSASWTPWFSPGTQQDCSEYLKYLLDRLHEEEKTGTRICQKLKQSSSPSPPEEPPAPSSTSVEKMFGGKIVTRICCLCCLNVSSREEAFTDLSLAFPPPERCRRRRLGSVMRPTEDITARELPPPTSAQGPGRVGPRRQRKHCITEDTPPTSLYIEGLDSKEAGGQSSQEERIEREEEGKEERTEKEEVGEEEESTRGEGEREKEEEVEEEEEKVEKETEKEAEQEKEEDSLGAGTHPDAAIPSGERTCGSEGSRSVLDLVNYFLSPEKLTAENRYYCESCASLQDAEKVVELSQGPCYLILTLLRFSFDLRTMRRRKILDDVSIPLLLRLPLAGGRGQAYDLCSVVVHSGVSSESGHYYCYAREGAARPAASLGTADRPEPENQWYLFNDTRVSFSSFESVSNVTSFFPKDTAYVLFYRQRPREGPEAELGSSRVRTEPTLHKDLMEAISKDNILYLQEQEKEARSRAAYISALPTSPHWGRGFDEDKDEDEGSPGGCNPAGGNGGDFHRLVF
In short: as §1

UniProt Q9UGI0 = molecular target: T4, UniProt Q9UGI0
T4 sequence (whole entry): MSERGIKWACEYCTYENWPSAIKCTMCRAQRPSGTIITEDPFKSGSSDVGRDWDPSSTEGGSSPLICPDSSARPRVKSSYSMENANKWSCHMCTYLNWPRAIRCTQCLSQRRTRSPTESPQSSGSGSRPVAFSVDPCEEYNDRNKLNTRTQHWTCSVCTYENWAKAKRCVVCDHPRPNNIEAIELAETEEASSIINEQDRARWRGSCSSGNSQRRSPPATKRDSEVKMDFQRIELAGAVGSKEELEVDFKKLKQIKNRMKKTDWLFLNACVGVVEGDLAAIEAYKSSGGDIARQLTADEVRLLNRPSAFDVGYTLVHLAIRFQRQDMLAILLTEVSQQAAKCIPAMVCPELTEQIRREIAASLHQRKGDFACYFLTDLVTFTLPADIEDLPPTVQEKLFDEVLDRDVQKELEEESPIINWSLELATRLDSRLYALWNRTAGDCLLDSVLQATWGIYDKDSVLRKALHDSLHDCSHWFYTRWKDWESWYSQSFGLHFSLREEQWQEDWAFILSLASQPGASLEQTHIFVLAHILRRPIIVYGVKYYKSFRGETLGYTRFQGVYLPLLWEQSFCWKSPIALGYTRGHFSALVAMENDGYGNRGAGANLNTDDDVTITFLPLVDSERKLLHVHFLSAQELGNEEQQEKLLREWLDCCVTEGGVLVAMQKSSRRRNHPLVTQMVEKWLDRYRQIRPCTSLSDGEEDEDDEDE
In short: as §1

YOD1 = molecular target: T5, YOD1 (UniProt Q5VVQ6)
T5 sequence (whole entry): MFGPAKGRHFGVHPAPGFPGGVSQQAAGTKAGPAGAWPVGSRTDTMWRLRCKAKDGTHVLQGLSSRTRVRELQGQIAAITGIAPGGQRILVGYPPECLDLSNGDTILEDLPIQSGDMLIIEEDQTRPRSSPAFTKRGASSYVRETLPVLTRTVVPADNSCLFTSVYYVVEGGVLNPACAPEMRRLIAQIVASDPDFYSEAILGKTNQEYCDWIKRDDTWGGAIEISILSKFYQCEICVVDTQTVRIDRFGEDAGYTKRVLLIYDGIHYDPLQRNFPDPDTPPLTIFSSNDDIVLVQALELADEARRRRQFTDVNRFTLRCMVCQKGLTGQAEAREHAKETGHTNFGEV
In short: as §1

Compound | log2 ratio of Biotin-Ahx-Ub-VS probe labelling (UniProt O00507) | log2 ratio of Biotin-Ahx-Ub-VS probe labelling (UniProt P51784) | log2 ratio of Biotin-Ahx-Ub-VS probe labelling (UniProt Q5T2D3) | log2 ratio of Biotin-Ahx-Ub-VS probe labelling (UniProt Q8TE49) | log2 ratio of Biotin-Ahx-Ub-VS probe labelling (UniProt Q9P2H5) | log2 ratio of Biotin-Ahx-Ub-VS probe labelling (UniProt Q9UGI0) | log2 ratio of Biotin-Ahx-Ub-VS probe labelling (YOD1)
Cc1ccccc1C1(CNC(=O)CCl)CCOCC1 | 0.332 | 0.00427 | -0.0687 | -0.333 | -0.221 | -0.577 | -0.0207
Cc1cccc(C(CNC(=O)CCl)N2CCOCC2)c1.Cl (stereo not drawn) | 0.29 | -0.0777 | -0.329 | -0.249 | -0.237 | 0.0449 | -0.28
CC(NC(=O)CCl)c1ccc2[nH]ncc2c1 (stereo not drawn) | -0.939 | -0.173 | -0.26 | -1.1 (active) | -0.0706 | -0.756 | -0.629
Cc1ccccc1CN(C)C(=O)CCl | -1.06 (active) | -0.62 | -0.704 | -1.06 (active) | -0.712 | -1.3 (active) | -0.638
CCCn1nccc1NC(=O)CCl | -0.381 | -0.0768 | -0.0284 | -1.02 (active) | -0.452 | -0.251 | -0.159
CC(=O)C1CCCCN1C(=O)CCl (stereo not drawn) | 0.17 | 0.028 | -0.0455 | -0.492 | -0.14 | 0.121 | -0.0382
Cc1ccc(C)c(NC(=O)CCl)c1 | -0.612 | -0.335 | -0.41 | -0.57 | -0.295 | -0.449 | -0.599
CN(C(=O)CCl)c1nc2ccccc2s1 | 0.257 | -0.083 | -0.0566 | -0.558 | -0.266 | -1.12 (active) | 0.155
O=C(CCl)NCc1ccc(N2CCOCC2)nc1 | -0.134 | -0.0382 | -0.374 | -0.316 | -0.162 | -0.475 | -0.207
O=C(CCl)NCCc1cccc2ccccc12 | 0.608 | 0.159 | -0.0259 | -0.28 | 0.0801 | 0.238 | 0.263
CC(c1ccccc1)N(C)C(=O)CCl (stereo not drawn) | -0.143 | -0.169 | -0.0617 | -0.555 | -0.0284 | -0.295 | 0.101
O=C(CCl)N[C@H]1CC[C@@H](CO)CC1 | -0.725 | -0.788 | -0.746 | -1.32 (active) | -0.775 | -0.944 | -0.784
Cl.O=C(CCl)N1CCc2ncncc2C1 | -0.362 | 0.0954 | -0.274 | -0.964 | -0.288 | -1.57 (active) | 0.055
O=C(CCl)N1CCOC(c2cccc(F)c2)C1 (stereo not drawn) | 0.244 | -0.328 | -0.182 | -1.26 (active) | -0.416 | -1.44 (active) | -0.0782
Cl.O=C(CCl)N1CCn2cncc2C1 | -0.138 | -0.251 | -0.246 | -0.433 | -0.128 | -0.182 | -0.133
Cc1ccc(CC(NC(=O)CCl)c2ccccn2)cc1.Cl (stereo not drawn) | -0.0403 | 0.188 | 0.254 | 0.237 | -0.00516 | -0.0851 | 0.248
COc1cc(Cl)c(C)cc1NC(=O)CCl | -0.429 | -0.107 | -0.258 | -0.622 | -0.319 | -1.23 (active) | -0.11
Cl.Cn1c(CNC(=O)CCl)nc2cccnc21 | -0.348 | -0.0765 | -0.354 | -0.488 | -0.199 | -0.199 | -0.334
O=C(CCl)N1CCOCC1C1CC1 (stereo not drawn) | -0.0511 | 0.141 | -0.288 | -0.663 | -0.279 | -0.344 | -0.172
